Compound activity deposited in PubChem by National Center for Advancing Translational Sciences (NCATS).
Pf growth 96h – P. falciparum growth inhibition at 96 hour, primary screen for plastid delayed-death inhibitors; AID 504834; 320,000 tested, 6.9% active; Potency, µM (titrated, usually from 28.7 µM), usual class: inhibitors; P. falciparum luciferase reporter growth, 96 h
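Cell-based qHTS: luciferase-tagged P. falciparum in erythrocytes (2% hematocrit, 0.05% parasitemia final) incubated with compounds for 96 hours, 37 C, 5% CO2; luciferase detection reagent then added and luminescence measured.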
Giardia FBPA inh – inhibitors of Giardia lamblia fructose-1,6-bisphosphate aldolase; purified Giardia FBPA; 290,000 tested, 0.71% active; AID 2451; Potency, µM (top dose mostly 59.6 µM), actives largely listed as inhibitors; A8B2U2; note: nearly all actives have a fitted effect of over 55% in size
Target sequence (A8B2U2 whole entry, looked up): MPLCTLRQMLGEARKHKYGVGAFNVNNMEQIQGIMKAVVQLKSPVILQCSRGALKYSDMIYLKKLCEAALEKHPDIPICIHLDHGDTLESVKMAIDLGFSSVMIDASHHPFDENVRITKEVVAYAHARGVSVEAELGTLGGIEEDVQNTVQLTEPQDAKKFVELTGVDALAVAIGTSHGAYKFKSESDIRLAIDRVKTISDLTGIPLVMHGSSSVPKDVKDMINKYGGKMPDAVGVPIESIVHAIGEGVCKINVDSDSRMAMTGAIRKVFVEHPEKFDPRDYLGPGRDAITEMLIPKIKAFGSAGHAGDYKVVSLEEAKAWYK
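Giardia FBPA (40 nM reagent) was preincubated 10 min at RT with compound (up to 57.5 uM final), then substrate plus GAPDH/TPI/NAD/arsenate coupling system with diaphorase/resazurin was added; resorufin fluorescence (525/598 nm) was read after 20 min.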
HCMV antiviral – inhibitors of human cytomegalovirus; AID 1259415; HFF cells, HCMV-luciferase reporter, 72 h; active compounds read low; activity change, negative = inhibition, % at 57.5 µM; 410,000 tested, 4.5% active; in the data active = activity change below about -60%; inconclusive = no clear call, values can overlap the other calls; inactive = above about -39%
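Human foreskin fibroblasts infected with luciferase-reporter HCMV at MOI 1 PFU/cell, compounds at two doses. Luciferase measured 72 h post infection; normalized to buffer-only basal and Salinomycin (10uM) controls.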
Pf growth 48h – P. falciparum growth inhibition at 48 hours (one generation). P. falciparum luciferase growth in erythrocytes, 48 h. Potency, µM (series often up to 28.7 µM), actives largely listed as inhibitors. 310,000 tested, 5.9% active
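In quantitative HTS format, infected erythrocytes bearing luciferase-reporter parasites were treated for a single generation at 37 C. Luminescence after adding detection reagent served as the growth measure.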
Sm TGR block – blocks Schistosoma mansoni thioredoxin glutathione reductase; Potency, µM (titrated, usually from 114 µM), most hits filed as inhibitors; Q962Y6; purified TGR, DTNB reduction, TNB absorbance 405 nm; 360,000 tested, 3% active; note: nearly all actives have a fitted effect of over 60% in size
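Kinetic colorimetric format: TGR-catalysed, NADPH-driven DTNB reduction monitored via TNB absorbance. Enzyme dispensed at 20 nM; compound exposure 15 min at room temperature before reaction start.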
Numbers stand for hits; - = inactive; ? = inconclusive; . = no result shown; ! = not confirmed by another sample; [ ] = remark or other dose. Only some compounds are listed: those with a hit (about 14% of all), similar ones and a draw of the others. Unless noted, calls come from the whole dose curve; as a rule, active = well fitted curve in the direction sought with a large enough effect; inconclusive = small, poorly fitted or top-dose-only effect, or another doubt; inactive = no such curve, though single readings can be large; an effect the other way counts as inactive or inconclusive.

SMILES | Pf growth 96h | Giardia FBPA inh | HCMV antiviral | Pf growth 48h | Sm TGR block
Cc1c(C(=N)C(C#N)C#N)c(=N)oc2c1ccc1ccccc12 | - | - | -75 | - | -
N#Cc1ccc(-c2cccnc2)nc1SCC(=O)Nc1sc2c(c1C#N)CCC2 | 1.5µM | - | - | ? | -
Brc1ccc(N/N=C(/N=Nc2nn[nH]n2)c2ccccc2)cc1 | 1.9µM | ? | -100 | 3.3µM | -
Cc1cc(=O)n2nc(N3CCC(C(=O)NC4CCCc5ccccc54)CC3)sc2n1 (stereo not drawn) | 0.59µM | - | - | ? | -
CC(=NNC(=S)N(Cc1ccccn1)Cc1ccccn1)c1cnccn1 | . | . | -98 | . | .
Cn1cccc1-c1cc2n(n1)CCC(=O)N2CC(=O)Nc1ccc(F)cc1Cl | . | . | - | . | -
Cc1nnn(C23CC4CC(CC(CC(=O)Nc5cccc(F)c5)(C4)C2)C3)n1 | - | - | - | ? | -
COc1ccc(CNCC(O)(c2ccc(F)cc2)c2ccc(F)cc2)cc1 | ? | - | - | 12µM | -
CCCCNC(=O)c1onc(CS(=O)(=O)c2ccccn2)c1C(=O)NCCCC | 14.7µM | . | - | ? | -
CC(=O)Nc1ccc(NC(=O)CN2C(=O)CC(c3ccco3)Sc3ccccc32)cc1 (stereo not drawn) | . | . | -105 | . | -
COc1ccc(N2C(=O)C(Cl)=C(Nc3ccccc3OC)C2=O)cc1 | - | - | - | - | -
CC(C)Oc1ccc(C(=O)N(Cc2ccc(N(C)C)cc2)C2CCS(=O)(=O)C2)cc1 (stereo not drawn) | . | . | - | . | -
COc1ccc(S(=O)(=O)Nc2cc(C(C)C)c(O)cc2C)cc1 | - | - | - | - | -
O=C1CCN(Cc2ccc(O)cc2)CCN1CCO | - | - | -67.5! | - | ?
CCC1=Nc2cc(C(=O)N3CCC4(CC3)OCCO4)ccc2Sc2ccc(C)cc21 | - | - | - | 10µM | -
O=C(CSc1cnc2ccccc2n1)c1ccc(F)cc1 | - | - | - | - | -
CCOC(=O)N1CCC(N2Cc3cccc(C(=O)Nc4cc(F)ccc4F)c3C2=O)CC1 | - | - | - | . | -
Cc1ccc(CN2CCSCC2)c(C)c1 | - | ? | - | - | -
CC(C)(C)c1ccc(C(=O)NCc2ccccc2)cc1 | 9.3µM | - | - | - | -
COc1c2ccccc2c(OC)c2ccccc12 | 15µM | - | -64 | - | -
COc1ccc(F)cc1S(=O)(=O)NCC(c1ccco1)S(=O)(=O)c1cccs1 (stereo not drawn) | . | . | -63 | . | 0.1µM
CCCN1CCN(CCNC(=O)Nc2cc(C)ccc2OC)CC1 | . | . | - | . | -
COc1cccc(-c2nnc(-c3ccccc3NC(=O)c3cccc(C(F)(F)F)c3)o2)c1 | . | . | - | . | -
N#CCCn1c(=O)cnc2cnc(N3CCOCC3)nc21 | . | - | . | . | .
CC(=O)c1cccc(N(CC(=O)NC2CCCCC2)C(=O)CCC(=O)Nc2nc(C)cs2)c1 | ? | . | - | ? | -
SMILES | Pf growth 96h | Giardia FBPA inh | HCMV antiviral | Pf growth 48h | Sm TGR block
COc1ccccc1NC(=O)CCCc1nnc2n(C)c(=O)c3sccc3n12 | - | - | - | - | -
O=C(Nc1ccncc1)Nc1ccncc1 | - | - | - | ? | -
Nn1c(-c2ccccc2Cl)nnc1-c1ccccc1Cl | - | - | - | - | -
C[C@]12CC[C@H]3C(CCC4(O)CC(O)CC[C@]34C=O)C1=CC[C@H]2c1ccc(=O)oc1 (stereo partly drawn) | - | - | -98.6 | -[0.00184 µM] | -
CN(C(=O)c1ccc(NC(=O)Cc2cccc(NC(=O)C3CCN(C(=O)C4CCCC4)CC3)c2)cc1)C1CC1 | . | . | - | . | .
COc1ccc(OC)c(NC(=O)COc2coc(CN3CCCc4ccccc43)cc2=O)c1 | ? | . | ? | 10.4µM | -
CC(=O)C(Cc1ccccc1)NC(=O)CN(C)Cc1ccccc1Cl (stereo not drawn) | ? | - | - | ? | -
CCOC(=O)c1cnc(SCc2cccc3ccccc23)nc1N | 4.7µM | - | - | . | -
O=C(CCN1CCN(Cc2ccccc2)CC1)NNC(=O)Nc1cccc([N+](=O)[O-])c1 | 13µM | . | ? | - | -
CCCN1C[C@H](C)N([C@H](c2ccc(C(=O)N(CC)CC)cc2)c2cccc(OC)c2)C[C@H]1C | . | - | . | . | .
CN(C)Cc1c(O)ccc2cc(-c3nc4ccccc4n3C)c(=O)oc12 | - | ? | - | - | -
CN(C(=O)CN1C(=O)C2C3CC(C(Br)C3Br)C2C1=O)C1CCCCC1 (stereo not drawn) | - | - | - | 5.86µM | -
CC(C)[C@@H](CC(=O)N[C@@H]1CCCC[C@H]1C(=O)N[C@H](CC(=O)N[C@@H](CCC(=O)O)CC(=O)O)Cc1c[nH]c2ccccc12)NC(=O)C[C@H](Cc1c[nH]c2ccccc12)NC(=O)[C@@H]1CCCC[C@H]1N | . | - | . | . | .
CCOc1ccc2nc(NC(=O)CN3CCOCC3)sc2c1 | - | - | - | 4.1µM | -
CCN(CC)C(=O)c1c(NC(=O)c2ccccc2)sc(C)c1C | - | - | - | . | -
Cn1cc(CC(=O)N2CCN(c3ccc(Cl)cc3)CC2)c2ccccc21 | 12µM | - | - | - | -
O=C(Cc1ccc([N+](=O)[O-])cc1)Nc1ccc(Cl)cc1 | - | - | - | 10.4µM | -
O=C(NCCc1csc(-c2ccc(Cl)cc2)n1)c1ccco1 | - | . | - | - | ?
COc1ccc(NC(=O)NCC(C)CSc2ccc(C)cc2)c(OC)c1 (stereo not drawn) | ? | - | - | - | -
CNC(=S)N/N=C/c1cn(CCOc2cccc(OC)c2)c2ccccc12 | ? | - | - | ? | -
CCOC(=O)/C=C/[C@H](C)NC(=O)C(F)(F)F | . | . | - | . | .
Cc1cc(C(=O)CSc2nnc(-c3ccc(F)cc3)o2)c(C)n1CC1COc2ccccc2O1 (stereo not drawn) | ? | - | - | ? | -
CCN(CC)Cc1c(NC(=O)c2ccccc2)sc(C)c1C | - | - | - | - | 8.91µM
Cc1nc(C(C)N(C)Cc2c(C(=O)N3CCCCC3)nc3c(C)cccn23)c(C)s1 (stereo not drawn) | 10µM | - | - | ? | -
Oc1ccc2ccccc2c1CN1CCN(c2ccccc2)CC1 | ? | - | - | 8.3µM | 2.8µM
SMILES | Pf growth 96h | Giardia FBPA inh | HCMV antiviral | Pf growth 48h | Sm TGR block
Cn1c(SCC(=O)c2ccc(O)c(O)c2)nnc1-c1ccccc1 | - | ? | - | . | ?
CCCSCCCNC(=O)C1CCCN(c2nn3cc(-c4ccc(OC)cc4)nc3s2)C1 (stereo not drawn) | . | . | - | . | -
Cc1nnc2ccc(-c3cccc(C(F)(F)F)c3)nn12 | . | - | - | . | .
CCN1CCN(c2ccc(S(=O)(=O)N3CCCCC3)cc2NC(=O)c2cccc(OC(F)F)c2)CC1 | 10µM | . | - | ? | -
Cc1ccc2[nH]c3c(N4CCN(Cc5ccccc5)CC4)ncnc3c2c1 | . | - | -107 | 1.7µM | -
CCN1C(=O)[C@H]2[C@@H](c3ccc(-c4cccc(Cl)c4)cc3)N[C@@](CC(C)C)(C(=O)OC)[C@H]2C1=O | . | . | - | . | .
COC(=O)C1=C(c2cccc(OC)c2OC)C[C@@H]2CC[C@H]1N2C(=O)NCc1ccccc1 | . | . | - | . | .
